# Sampled rows, rich in hits. Any-hit rate of the full collection: about 19%.
# HT1080 IDH1KD tx: toxicity to HT-1080 IDH1 knockdown cells (counter line). Potency, µM (top dose mostly 46.1 µM), for the others: at the top dose activity, negative = toxicity, actives largely listed as cytotoxic. HT-1080 IDH1 knockdown viability, ATP luminescence, 48 h. 360,000 tested, 2% active;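 further: 0% = DMSO wells and -100% = cell-free medium wells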
#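 % activity derives from luminescence (CellTiter-Glo), normalised to DMSO and no-cell wells. HT-1080-IDH1KD cells, 750/well, had 48 h compound exposure at 37 °C.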
# KB-3-1 cytotox: KB-3-1 parental cell cytotoxicity; AID 1347075; KB-3-1 viability, CellTiter-Glo ATP luminescence, 72 h; 400,000 tested, 1.4% active; Potency, µM (doses to about 46.1 µM), hits mostly cytotoxic; further: nearly all actives have a fitted effect of over 60% in size
#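 Using CellTiter-Glo luminescence, growth of non-resistant KB-3-1 adenocarcinoma cells is assessed 72 h after pin-tool compound addition at 37 °C. Normalized responses across the concentration series yield fitted curves.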
# HT1080-NT tox: kills 2HG-producing HT-1080-NT fibrosarcoma cells; Potency, µM (titrated, usually from 46.1 µM), for inactives: top-dose activity, negative = less viability, most hits filed as cytotoxic; AID 686970; HT-1080-NT fibrosarcoma viability, CellTiter-Glo ATP luminescence, 48 h; 360,000 tested, 1.6% active;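 further: NT is the 2HG producing partner of a matched IDH1 knockdown line; 0% = DMSO-treated cells and -100% = media-only wells without cells; nearly all actives have a fitted effect of over 55% in size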
#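 Compounds were tested in concentration-response format on HT-1080-NT cells for 48 hours at 37 degrees C. Cell viability came from CellTiter-Glo luminescence; curves were classified by r2, response magnitude and activity.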
# DT40 TDP1 CPT: DT40-hTDP1 cell growth loss with CPT; chicken DT40 Tdp1-/-;hTDP1 cells + 20 nM CPT, ATP luminescence, 48 h; Potency, µM (doses to about 46.2 µM), inactives show at the highest dose activity change, negative = growth inhibition, hits mostly inhibitors; 420,000 tested, 12% active; AID 686979; further: nearly all actives have a fitted effect of over 55% in size
#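 Chicken DT40 Tdp1-/- cells complemented with human TDP1, 400 cells/well, exposed to compounds plus 20 nM camptothecin for at least 48 h at 37 C; viability read as ATP content by CellTiter-Glo luminescence.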
# KB-V1 MDR tox: KB-V1 MDR subline cytotoxicity | KB-V1 MDR cells viability, CellTiter-Glo, 72 h | Potency, µM (top dose mostly 46.1 µM), most hits filed as cytotoxic | 400,000 tested, 3.4% active | AID 1347076; further: nearly all actives have a fitted effect of over 60% in size
#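 KB-V1, DMEM (no phenol red) + 10% FBS; cpd pin-transferred, titration series; 72 h, 37 degrees C; CellTiter-Glo, luminescence. Data normalized, curve-fit.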
# DT40 TDP1 no CPT: qHTS for Inhibitors of human tyrosyl-DNA phosphodiesterase 1 (TDP1): qHTS in cells in absence of CPT; DT40 Tdp1-/- hTDP1 cells, no CPT, ATP luminescence, 48 h; Potency, µM (top dose mostly 46.2 µM), inactives show at the top dose activity change, negative = growth inhibition, hits mostly inhibitors; 420,000 tested, 15% active; further: nearly all actives have a fitted effect of over 55% in size
#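 Stably hTDP1-transfected Tdp1-null chicken DT40 cells were treated with library compounds minus camptothecin and grown for at least 48 hr at 37 °C, after which cellular ATP was quantified by luminescence.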
# The depositor's hits bear a star; i = inactive; u = inconclusive; x = no result shown; [ ] = remark or other dose. The call rests on the fitted dose curve; in most records, active means well fitted curve in the direction sought with a large enough effect; inconclusive means small, poorly fitted or top-dose-only effect, or another doubt; inactive means no such curve, though single readings can be large; an effect the other way counts as inactive or inconclusive. Unless noted, on the % scale 0 is the no-effect control and ±100 the full control effect; potency means the concentration at half of the fitted maximal effect.
SMILES,HT1080 IDH1KD tx,KB-3-1 cytotox,HT1080-NT tox,DT40 TDP1 CPT,KB-V1 MDR tox,DT40 TDP1 no CPT
Cc1sc2ncn(CC(=O)N3CCN(c4ccc(F)cc4)CC3)c(=O)c2c1S(=O)(=O)N1CCCCC1,x,i,x,16µM*,i,16µM*
CCc1nc2c(c(=O)c3ccccc3n2C)c(=O)n1C1CCCCCC1,-22%,i,-18%,u,i,16µM*
Cc1cccc(CCNC(=O)c2c[nH]c3ccc(S(=O)(=O)Nc4ccccc4F)cc3c2=O)c1,x,x,x,12µM*,x,u
Cc1ccc(NC(=O)C2CCCN(S(=O)(=O)c3c(C)noc3/C=C/N(C)C)C2)cc1F (centres undefined),u,i,6%[9.24 µM],u,i,18µM*
COCCCNC(=O)c1sc2nc3n(c(=O)c2c1C)CCC3,x,i,x,0%,i,-3%
CCn1cc(C(=O)NCC(C)C)c(=O)c2cc(F)c(N3CCN(C)CC3)cc21,6%,i,1%,4%,i,10%
CO/N=C(/CNC(=O)c1cccc(Cl)c1)c1ccc(Cl)cc1,-30%,i,-4%,-19%,23µM*,-13%
CCNC(=O)C1CCCN(C(=O)c2cc(OC)c(OC)c(OC)c2)CC1 (centres undefined),-28%,i,1%,-4%,i,-3%
CCCC(=O)NC(=S)Nc1ccccc1N1CCOCC1,7%,i,1%,u,u,u
CC(OC(=O)c1ccccc1C(=O)N(C)c1ccccc1)C(=O)Nc1ccc(C(N)=O)cc1 (centres undefined),5%,i,3%,1%,i,u
NC(=O)c1c(NC(=O)c2ccncc2)sc2c1CCCCCC2,-11%,i,0%,-12%,i,u
C/C(=N\NC(=S)Nc1c(C)cccc1C)c1ccc(OC(F)F)cc1,u,u,u,10µM*,u,9.2µM*
COc1ccc(Cl)cc1Cn1c(C)c(C(=O)NCc2ccc(C#N)cc2)sc1=O,-18%,i,-27%,23µM*,u,18µM*
CCCCOCCCNC(=O)C[C@@H]1C[C@@]2(C(=O)OCC)CCCC=C2N(Cc2ccc(Cl)cc2Cl)C1=O,u,u,u,u,u,18µM*
Cc1ccc(S(=O)(=O)N(C)C)cc1NC(=S)N(C)C1CCN(C)CC1,5%,i,10%,4%,i,21%
Cc1cc(C(=O)COC(=O)c2ccc[nH]c2=O)c(C)n1-c1ccc(F)cc1,13%,i,-2%,-4%,18µM*,u
O=C(N/N=C/c1cccs1)c1c[nH]c2ccccc12,24%,i,13%,u,u,12µM*
CC1=C(C(=O)Nc2ccccc2)C(c2ccc(Br)cc2)n2nc(CCCO)nc2N1 (centres undefined),x,i,x,-4%,i,3%
CCOC(=O)c1c(C)oc2nc(C)nc(NCc3cccc(OC)c3)c12,x,i,x,16µM*,i,u
COc1ccccc1Nc1nc(NCC(C)C)nc(N)c1[N+](=O)[O-],2%,i,-3%,u,i,26µM*
CC1CCN(c2nc3ccc(C(=O)NCc4ccccc4Cl)cc3s2)CC1,x,i,x,u,i,21µM*
O=C(NC(=S)Nc1ccc(N2CCN(C(=O)c3ccccc3)CC2)cc1)c1cccs1,-18%,i,-11%,u,u,26µM*
COc1cccc(/C=N/Nc2nc(-c3cccnc3)nc3ccccc23)c1,3%,i,-1%,16µM*,i,16µM*
Cc1cnc(C(=O)N2CCc3c([nH]c4ccccc34)C2c2ccc(F)cc2)cn1 (centres undefined),-26%,u,-24%,-26%,i,u
CCN(CC)CCCN(Cc1cc2cc3c(cc2[nH]c1=O)OCO3)C(=S)Nc1ccccc1OC,-10%,i,-15%,18µM*,u,-15%
SMILES,HT1080 IDH1KD tx,KB-3-1 cytotox,HT1080-NT tox,DT40 TDP1 CPT,KB-V1 MDR tox,DT40 TDP1 no CPT
Cc1ccc(Cn2c(CO)cnc2SCc2cccc(F)c2)cc1,x,i,x,u,i,u
Cc1ccc(C(=O)NC(=S)NNS(=O)(=O)c2ccccc2)cc1,-5%,i,-3%,0%,i,-17%
CCOC(=O)[C@H]1[C@H]2COc3ccc(C)cc3[C@@H]2N2C(=O)c3ccc(Cl)cc3NC(=O)[C@@]12C,-5%,i,2%,u,i,u
CC(=O)OCC(=O)Nc1c(C)cc(C)cc1C,1%,i,1%,u,i,2%
CCN(CC)CCn1c2c(c(SCC(=O)Nc3nc4ccc(C)cc4s3)nc1=O)CCC2,2%,i,6%,6.5µM*,i,5.8µM*
Cc1ccc2c(Cl)c(C(=O)Nc3cccnc3)sc2c1,-30%,i,-15%,9%,i,2%
COc1ccc(N2CCN(C(=O)c3ccc(N4C(=O)NC5CC4(C)Oc4ccccc45)cc3)CC2)cc1 (centres undefined),-9%,i,-2%,29µM*,i,u
O=C(Cc1cccs1)Nc1nc(-c2ccccc2)cs1,u,u,-28%,23µM*,16µM*,8.2µM*
CCCn1c(Nc2nc3ccccc3n2C)nc2ccccc21,16µM*,u,13µM*,-9%,u,u
O=C(N/N=C/c1cn(-c2ccccc2)nc1-c1ccc2c(c1)OCCO2)c1ccncc1,-1%,i,4%,-12%,i,-29%
COCCn1c(=O)c(-c2cc(F)cc(F)c2)nc2cnc(N3CCOCC3)nc21,x,x,x,0%,x,2%
CCOc1ccccc1NC(=O)C(c1ccccc1)N1CCN(CC(=O)N2CCOCC2)CC1 (centres undefined),4%,i,9%[9.24 µM],23µM*,u,-16%
Fc1ccc(N/N=C/c2cccnc2)c(F)c1,15µM*,i,u,-18%,i,6%
CC(C)n1c(SCC(=O)Nc2nc3c(s2)CCCC3)nc2c1c(=O)n(C)c(=O)n2C,u,i,u,12µM*,u,2.9µM*
